HT1080 IDH1KD tx – HT-1080 IDH1 knockdown cell toxicity (counter line) | AID 686971 | actives 2% (n = 360,000) | Potency, µM (top dose mostly 46.1 µM), usual class: cytotoxic | HT-1080 IDH1 knockdown viability, ATP luminescence, 48 h
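Viability of IDH1-knockdown HT-1080 fibrosarcoma cells was assessed by CellTiter-Glo after 48 h at 37 °C with titrated compound; concentration-effect curves were classified by fit quality and response size.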
KB-V1 cytotox – KB-V1 MDR subline cytotoxicity | AID 1347076 | KB-V1 MDR cells viability, CellTiter-Glo, 72 h | actives 3.4% (n = 400,000) | Potency, µM (highest dose often 46.1 µM), usual class: cytotoxic; also: nearly all actives have a fitted effect of over 60% in size
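Readout: CellTiter-Glo luminescence, 10 min after addition. Cells: KB-V1 MDR subline, 72 h at 37 degrees C with compound. Analysis: corrected, normalized data fitted to concentration-effect curves.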
KB-3-1 tox – kills parental KB-3-1 adenocarcinoma cells. KB-3-1 viability, CellTiter-Glo ATP luminescence, 72 h. Potency, µM (series often up to 46.1 µM), hits mostly cytotoxic. actives 1.4% (n = 400,000); also: nearly all actives have a fitted effect of over 60% in size
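Luminescent ATP read-out (CellTiter-Glo) measures survival of drug-naive KB-3-1 cells after 72 h compound exposure at 37 °C. Titration series was screened from lowest to highest concentration, with DMSO vehicle plates as background controls.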
HT1080NT lethal – kills 2HG-producing HT-1080-NT fibrosarcoma cells | HT-1080-NT fibrosarcoma viability, CellTiter-Glo ATP luminescence, 48 h | Potency, µM (top dose mostly 46.1 µM), actives largely listed as cytotoxic | actives 1.6% (n = 360,000);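 also: NT is the 2HG producing partner of a matched IDH1 knockdown line; nearly all actives have a fitted effect of over 55% in size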
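HT-1080-NT fibrosarcoma cells (2HG-overproducing), 750 cells/well in RPMI with 5% FBS, dosed after 2 h and incubated 48 h at 37C. CellTiter-Glo luminescence normalized to DMSO and no-cell wells; concentration-response curves fitted and classed.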
Hits are given with their value; . = inactive; ? = inconclusive; / = no result given. Sampled rows, rich in hits. Any-hit rate of the full collection: about 5.7%. Calls follow the shape of the dose curve; as a rule, active = well fitted curve in the direction sought with a large enough effect; inconclusive = small, poorly fitted or top-dose-only effect, or another doubt; inactive = no such curve, though single readings can be large; an effect the other way counts as inactive or inconclusive.

SMILES | HT1080 IDH1KD tx | KB-V1 cytotox | KB-3-1 tox | HT1080NT lethal
Cc1cccc(Nc2c3c(nc4ccccc24)CCC3)c1 | 20.6µM | ? | ? | 14.6µM
CN(C)c1ccc(Cn2ccc3ccccc32)cc1 | / | . | . | /
CC(C)COc1ccc(C(=O)Nc2ccc(NC(=O)c3ccco3)c(Cl)c2)cc1 | 15µM | . | . | ?
Cc1ccc2c(c1)N(C(=O)N1CCC(C(=O)NC3CCCCCC3)CC1)CC(C)O2 (stereo not drawn) | / | . | . | /
COc1ccc(NC(=O)CCNC(=O)c2ccc([N+](=O)[O-])cc2)cc1S(=O)(=O)N1CCOCC1 | . | . | . | .
Cc1ccccc1CSc1ncc(CO)n1Cc1ccc(F)cc1 | / | . | . | /
COc1ccc2ccc3cccc[n+]3c2c1 | . | . | 13µM | .
Nc1c(S(=O)(=O)c2cccs2)c2nc3ccccc3nc2n1/N=C/c1cccc(O)c1 | 21µM | ? | ? | ?
CC(C)C[C@H]1CNC(=S)N1C[C@H]1CCCN1C[C@H](Cc1ccc(O)cc1)N1C[C@H](Cc2ccccc2)N(CCc2ccccc2)C1=S | . | . | . | .
Cc1ccccc1-c1nnc(SC(C)C(=O)NC2CCCC2)o1 (stereo not drawn) | . | 20.6µM | . | .
CCCCC1Cc2[nH][nH]c(=O)c2C(c2ccc(F)cc2)O1 (stereo not drawn) | 26µM | . | . | ?
Cc1cc(N2CCC(C)CC2)nc(-c2ccccc2O)n1 | . | . | . | .
C/C(=N\NC(=O)COc1ccc(C)cc1Br)c1cc([N+](=O)[O-])cs1 | ? | ? | 20.6µM | ?
COc1ccc(NC(=O)c2c(N)no[n+]2[O-])c(OC)c1 | . | . | . | .
Cc1ccc(NC(=O)CN2C(=O)CCn3nc(-c4cccn4C)cc32)cc1 | / | . | . | /
COc1ccccc1Nc1nc(N)nc(CCl)n1 | 12µM | ? | . | 23µM
Cc1ccc2nc(-c3ccc(N)cc3)sc2c1 | . | . | ? | .
O=C(O)c1ccc(CNCc2ccc(Cl)cc2)s1 | / | ? | . | /
O=C(C1CCC(Cn2c(=O)c3sccc3n(Cc3ccccc3F)c2=O)CC1)N1CCOCC1 (stereo not drawn) | / | . | . | /
CCOC(=O)/C(C#N)=C/c1cc(C)n(-c2ccccc2)c1C | . | 9.2µM | . | .
Cc1onc(-c2ccccc2Cl)c1C(=O)N1CCN(c2cccc(Cl)c2)CC1 | 2.1µM | 1.3µM | 2.3µM | 2.6µM
COc1cc(OC)c(NC(=O)Cn2c(=O)oc3cc(S(=O)(=O)N4CCCC4)ccc32)cc1Cl | / | . | . | /
Cc1c2c(nc3nc4ccccc4n13)CC(C)(C)CC2=O | . | 15µM | . | .
COCCNC(=O)C12CC3CC(C1)CC(c1ccccc1)(C3)C2 | . | . | . | .
Cc1c2n(c3ccccc13)CC/C2=N\O | . | 5.2µM | ? | .
SMILES | HT1080 IDH1KD tx | KB-V1 cytotox | KB-3-1 tox | HT1080NT lethal
O=C(Nc1ccc(OC(F)(F)F)cc1)C(NS(=O)(=O)c1cccc2nsnc12)c1ccccc1 (stereo not drawn) | / | ? | . | /
C#CCN(C1CCCC1)S(=O)(=O)C=C | / | . | ? | /
O=C(NN=Cc1ccc(Cl)cc1Cl)c1ccccc1 | . | . | . | .
O=C(Nc1cnn(Cc2ccc(F)cc2)c1)c1cnccn1 | . | . | . | .
CCC(Oc1ccccc1)C(=O)Nc1ccccc1C(=O)N1CCCCC1 (stereo not drawn) | . | 12µM | . | .
CCCCCCCCCC[n+]1cccc2c3ccccc3ccc21 | 2.3µM | . | 1.2µM | 4.1µM
O=C(Nc1ccc(NC(=O)c2ccc([N+](=O)[O-])o2)cc1Cl)c1ccco1 | ? | . | 18µM | .
COc1ccc(NC(=O)CSc2nnc(C3CC3)n2-c2ccccc2)cc1 | . | . | . | .
COc1cccc(C2CC(c3ccc(Br)cc3)=NN2C(=O)c2ccncc2)c1OC (stereo not drawn) | 18.4µM | ? | 18.4µM | 18.4µM
CC(=O)Nc1nc(-c2ccc(Br)s2)cs1 | . | . | . | .
Cc1ccc(Cl)cc1-n1ncc2c(Nc3cccc(C)c3C)ncnc21 | / | ? | . | /
